This is a sample that favours compounds with a hit; in the whole collection about 19% have one here.
IL-1B inflam inh = inhibitors of inflammasome signaling (IL-1 beta secretion); THP-1 LPS/ATP IL-1B secretion, AlphaLISA, 16 h; hits give low values; activity change, % at 57.5 µM; hit rate 4.7% among 360,000; in the data active means activity change below about -50%; inconclusive means mostly about -30% to -49%
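THP-1 cells pretreated 1 hr with compounds (up to 57.5 uM final), then stimulated with LPS (250 ng/mL final) plus ATP (1.25 mM final); secreted IL-1B measured by AlphaLISA after 16 hr, decreased signal indicating inhibition.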
HT1080 IDH1KD tx = HT-1080 IDH1 knockdown cell toxicity (counter line) | HT-1080 IDH1 knockdown viability, ATP luminescence, 48 h | Potency, µM (titrated, usually from 46.1 µM), usual class: cytotoxic | hit rate 2% among 360,000 | AID 686971
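After a 2 h attachment period, IDH1KD HT-1080 cells took pin-transferred compound for 48 h at 37 °C; ATP-based luminescence after 10 min room-temperature reagent incubation reported viability.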
DT40 TDP1 no CPT = qHTS for Inhibitors of human tyrosyl-DNA phosphodiesterase 1 (TDP1): qHTS in cells in absence of CPT. hit rate 15% among 420,000. Potency, µM (top dose mostly 46.2 µM), actives largely listed as inhibitors. DT40 Tdp1-/- hTDP1 cells, no CPT, ATP luminescence, 48 h. AID 686978, 2013; further: nearly all actives have a fitted effect of over 55% in size
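Chicken DT40 Tdp1-/- cells complemented with human TDP1, screened without camptothecin (DMSO vehicle only), 400 cells/well. Compounds pin-transferred, cells incubated at 37 °C for at least 48 hr. Growth read as ATP-dependent luminescence (CellTiter-Glo, 30 min at RT).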
ELG1 repair inh = blocks ELG1-dependent DNA repair in HEK293T cells; AID 504467; Potency, µM (top dose mostly 46.1 µM), hits mostly inhibitors; HEK293T ELG1-luciferase reporter, luminescence, 16 h; DNA damage induced by 5-fluorouridine; hit rate 2.3% among 330,000; further: nearly all actives have a fitted effect of over 55% in size
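HEK293T cells expressing luciferase-tagged ELG1 (2,000/well) received 5-Fluorouridine plus compound or DMSO for 16 hr at 37 °C. Luciferase was read by ONE-Glo luminescence after 30 min at room temperature.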
TDP1 cell CPT = DT40-hTDP1 cell growth loss with CPT; hit rate 12% among 420,000; AID 686979; chicken DT40 Tdp1-/-;hTDP1 cells + 20 nM CPT, ATP luminescence, 48 h; Potency, µM (highest dose often 46.2 µM), usual class: inhibitors; further: nearly all actives have a fitted effect of over 55% in size
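Chicken DT40 Tdp1-/- cells stably complemented with human TDP1 were seeded at 400 cells/well in medium containing 20 nM camptothecin, exposed to pin-transferred compounds, and grown at 37 °C for at least 48 hr. Viability was read as ATP luminescence.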
HT1080NT lethal = kills 2HG-producing HT-1080-NT fibrosarcoma cells; Potency, µM (doses to about 46.1 µM), actives largely listed as cytotoxic; hit rate 1.6% among 360,000; AID 686970; HT-1080-NT fibrosarcoma viability, CellTiter-Glo ATP luminescence, 48 h;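 further: NT is the 2HG producing partner of a matched IDH1 knockdown line; nearly all actives have a fitted effect of over 55% in size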
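Viability by CellTiter-Glo luminescence after 48 h compound exposure at 37C of HT-1080-NT cells (750/well, RPMI, 5% FBS). % activity scaled between DMSO wells and medium-only wells, then curve-fitted and categorized by curve class.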
A number is an active result; n = inactive; u = inconclusive; x = not tested or not shown; ! = not confirmed by another sample; [ ] = remark or other dose. Unless noted, the call rests on the fitted dose curve; in most records, active means well fitted curve in the direction sought with a large enough effect; inconclusive means small, poorly fitted or top-dose-only effect, or another doubt; inactive means no such curve, though single readings can be large; an effect the other way counts as inactive or inconclusive.

SMILES | IL-1B inflam inh | HT1080 IDH1KD tx | DT40 TDP1 no CPT | ELG1 repair inh | TDP1 cell CPT | HT1080NT lethal
Cc1cc(=O)[nH]c2sc(C(=O)N3c4ccccc4CC3C)c(N)c12 (stereo unspecified) | -60 | n | n | u | u | u
COc1ccc(S(=O)(=O)N2CCN(CC(=O)Nc3ccc(Cl)c(C(F)(F)F)c3)CC2)cc1 | x | x | 8.2µM | x | 9.2µM | x
Cc1cccc(C(=O)NCc2nc(-c3cccc(NC(=O)C4CCCN(C)C4)c3)oc2C)n1 (stereo unspecified) | x | x | u | x | n[9.04 µM] | x
COC(=O)c1ccc(Cl)cc1NC(=O)N(Cc1ccc(OC)cc1)C1CCN(C(C)=O)CC1 | x | x | 7.31µM | x | u | x
COc1ccc(C(=O)Nc2cccc(/C=C/c3nc4ccccc4c(=O)[nH]3)c2)cc1 | n | u | 6.5µM | u | 9.2µM | u
CC(C)(C)C(=O)CSc1nc(N)cc(=O)[nH]1 | n | n | n | n | n | n
Cc1cc(S(=O)(=O)N2CCOCC2)ccc1OCC(=O)N1CCCC1 | n | n | n | n | n | n
COc1ccc(C2=CC(=O)CC(c3ccc(F)cc3)C2)cc1 (stereo unspecified) | n | n | n | x | u | n
O=C(NCc1ccncc1)C(=O)NCC(c1ccco1)N1CCN(c2ccccc2F)CC1 (stereo unspecified) | n | n | n | u | n | n
CCc1cc(C(=O)N2CCOc3ccc(CN4CCN(Cc5ccccn5)CC4)cc3C2)no1 | x | x | n | x | n[9.04 µM] | x
CCOc1cc(NC(=S)NCC2CCCO2)c(OCC)cc1NC(=O)c1ccccc1C (stereo unspecified) | n | n | u | n | 29.1µM | n
COc1cccc(CNC(=O)C2CCCN(S(=O)(=O)c3cccc4nonc34)C2)c1 (stereo unspecified) | n | n[9.24 µM] | n | n | u | u
COc1cccc(OCCNC(=O)CSc2ccc(C(F)(F)F)cc2[N+](=O)[O-])c1 | n | n | 15µM | n | 15µM | n
CC(NCC(=O)NC(=O)NC1CCCC1)c1ccc(Cl)cc1Cl (stereo unspecified) | u | n | n | u | n | n
c1ccc2c(NCCc3c[nH]c4ccccc34)c3ccccc3nc2c1 | -57 | u | 2.9µM | u | 2.6µM | u
Cc1ccc2oc(-c3ccccc3)c(C(=O)O)c(=O)c2c1 | n | u | 23µM | u | u | n
O=C(c1cccc(C(F)(F)F)c1)N1CCC2(CC1)NCCc1[nH]cnc12 | n | n | n | n | n | n
Cc1ccc2nc(N3CCN(Cc4nnnn4Cc4ccccc4)CC3)c(C#N)cc2c1 | n | n | u | n | u | n
OC(c1cc(Cl)cc(Cl)c1)c1ncc(-c2cccc(F)c2)[nH]1 (stereo unspecified) | u | u | 16.4µM | x | u | u
COc1cccc(C2=C(C(C)=O)Sc3nncn3N2C(C)=O)c1 | x | x | 23µM | x | u | x
COc1ccc(NC(=O)C2CCN(S(=O)(=O)c3ccc4c(c3)CC(C)N4C(C)=O)CC2)cc1OC (stereo unspecified) | n | n | u | n | u | n
COC(=O)c1cc2oc3ccccc3c2n1Cc1nc(-c2cccc(Cl)c2)oc1C | x | x | n | x | n | x
Cc1[nH]n(-c2ccccc2)c(=O)c1/C=N/NC(=O)c1cccc(F)c1 | n | 7.3µM | 4.1µM | u | 5.2µM | 10µM
COc1ccc(C(C#N)=Cc2ccc(N(C)CCC#N)cc2)cc1 | n | u | 26µM | x | 23µM | n
O=C(NC1CCN(Cc2ccccc2)CC1)C1CCCN(c2nnc(-n3cccc3)s2)C1 (stereo unspecified) | n | n | u | n | u | n
COCCCn1c(=O)c2sccc2n2c(CCCC(=O)NCc3ccccc3OC)nnc12 | n | n | n | n | n | n
COCCn1c(=O)c(-c2ccc(F)cc2)nc2cnc(Nc3cccc(OC)c3)nc21 | x | x | n | x | n | x

High-throughput results: PubChem BioAssay, National Center for Advancing Translational Sciences (NCATS)
